These results are taken from PubChem BioAssay (NCATS).

Molecules are shown by their SMILES. Results filed as inconclusive are left out. Entries that show only a call come without a potency. A number with no mark means an inactive call. Activity calls are given as the source filed them. The call rests on the fitted dose curve; in most records, active means well fitted curve in the direction sought with a large enough effect; inconclusive means small, poorly fitted or top-dose-only effect, or another doubt; inactive means no such curve, though single readings can be large; an effect the other way counts as inactive or inconclusive.

The target of test [1] is Cytochrome P450 3A7 (Homo sapiens) (UniProt P24462). Nature of the test: Cytochrome P450 family 3 subfamily A member 7 (CYP3A7) small molecule antagonists: luciferase biochemical qHTS assay (AID 1963596). Further: nearly all actives have a fitted effect of over 40% in size. The method, boiled down: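 Enzyme-substrate mix + cpd (DMSO), 10 min RT; + NADPH regen system, 1 h RT; + luciferin detection reagent, 20 min RT; luminescence read. Proluciferin substrate, P450-Glo format, 1536-well qHTS.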
Cytochrome P450 3A7 (Homo sapiens), sequence (P24462 whole entry, looked up): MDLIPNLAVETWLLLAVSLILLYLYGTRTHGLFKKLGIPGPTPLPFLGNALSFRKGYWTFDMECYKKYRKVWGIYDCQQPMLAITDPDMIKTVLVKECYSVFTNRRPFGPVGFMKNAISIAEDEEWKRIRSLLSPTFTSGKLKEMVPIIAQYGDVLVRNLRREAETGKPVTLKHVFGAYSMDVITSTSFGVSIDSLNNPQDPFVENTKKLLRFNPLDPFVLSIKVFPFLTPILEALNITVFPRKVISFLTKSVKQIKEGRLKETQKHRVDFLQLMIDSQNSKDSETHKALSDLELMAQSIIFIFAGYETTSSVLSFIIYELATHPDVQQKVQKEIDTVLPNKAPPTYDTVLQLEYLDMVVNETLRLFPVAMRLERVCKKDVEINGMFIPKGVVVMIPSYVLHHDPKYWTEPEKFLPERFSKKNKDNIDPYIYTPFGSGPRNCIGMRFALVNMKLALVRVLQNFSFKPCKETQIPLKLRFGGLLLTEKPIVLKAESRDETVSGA

The nature of test [2]: Viability qHTS for spleen associated tyrosine kinase inhibitor (SYKi) naive MV4-11 cells (AID 1963823). Further: nearly all actives have a fitted effect of over 40% in size. Further: potency means the concentration at half of the fitted maximal effect. In outline: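 Seeding of 500 SYKi-naive MV4-11 cells per well onto pre-dispensed compounds preceded a 72 hr incubation at 37 C. Luminescent CellTiter-Glo signal, read after 10 min at room temperature, reflected viable cells.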
Test [3] in a line: Viability qHTS for spleen associated tyrosine kinase inhibitor (SYKi) drug resistant MV4-11 cells (AID 1963824). Further: nearly all actives have a fitted effect of over 35% in size. Further: potency means the concentration at half of the fitted maximal effect. The method, boiled down:
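SYK inhibitor-resistant MV4-11 AML cells, 500 per well, added to predispensed compounds and incubated 72 hr at 37 C, 5% CO2. Viability measured by CellTiter-Glo luminescence after 10 min at room temperature.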

A short description of test [4]: Quantitative highthroughput screen to assess conditional lethalithy of NOMO1 cells grown in RPMI1640 with untreated serum (RPMI+s) (AID 1963876). Further: nearly all actives have a fitted effect of over 35% in size. In outline:
(§1)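 Each medium arm—HPLM with 10% dialyzed FBS, or RPMI1640 with 5 mM glucose and 10% untreated or dialyzed FBS—was screened against an 11-point, 3-fold compound titration for 48 h at 37 °C, with CellTiter-Glo luminescence as endpoint.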

The nature of test [5]: Quantitative highthroughput screen to assess conditional lethalithy of NOMO1 cells grown in RPMI1640 with dialyzed fetal bovine serum (RPMI+ds) (AID 1963877). Further: series mostly up to about 46 µM; nearly all actives have a fitted effect of over 30% in size. In outline: as §1
Test [6] in a line: Quantitative highthroughput screen to assess conditional lethalithy of P12 Ichikawa cells grown in RPMI1640 with dialyzed fetal bovine serum (RPMI+ds) (AID 1963880). Further: nearly all actives have a fitted effect of over 35% in size. The settings on record: Potency: P12-Ichikawa viability. In outline:
as §1

Test [7] in a line: Quantitative highthroughput screen to assess conditional lethalithy of P12 Ichikawa cells grown in RPMI1640 with untreated serum (RPMI+s) (AID 1963881). Further: series mostly up to about 46 µM; nearly all actives have a fitted effect of over 35% in size. To be noted: Potency: viability. The method, boiled down: as §1
Test [8] can be described thus: Quantitative highthroughput screen to assess conditional lethalithy of SEM cells grown in Human Plasma-Like Medium with dialyzed fetal bovine serum (HPLM+ds) (AID 1963882). The method, boiled down:
as §1

A short description of test [9]: Quantitative highthroughput screen to assess conditional lethalithy of NOMO1 cells grown in Human Plasma-Like Medium with dialyzed fetal bovine serum (HPLM+ds) (AID 1963878). Further: nearly all actives have a fitted effect of over 35% in size. The method, boiled down: as §1
Test [10] in a line: Quantitative highthroughput screen to assess conditional lethalithy of P12 Ichikawa cells grown in Human Plasma-Like Medium with dialyzed fetal bovine serum (HPLM+ds) (AID 1963879). The settings on record: Potency: viability. The method, boiled down:
as §1

The nature of test [11]: Cellular viability qHTS for adrenocortical cancer (ACC) cell line SW-13 (AID 1963989).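 Further: cells grown in serum-free medium with ITS supplement; nearly all actives have a fitted effect of over 65% in size.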 To be noted: SW-13 ACC cells viability, CellTiter-Glo, 48 h; activity (max response): active compounds read low. In outline:
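Viability was read as CellTiter-Glo luminescence after 48 h compound treatment (up to 46 uM final) of SW-13 cells grown serum-free; titration curves were fit with a four-parameter logistic model to give IC50 and efficacy.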

Test [12] can be described thus: Cellular viability qHTS for adrenocortical cancer (ACC) cell line NCI-H295R (AID 1963990). Further: nearly all actives have a fitted effect of over 60% in size. The method, boiled down: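 CellTiter-Glo ATP luminescence, read 48 h after compound addition, measured viability of NCI-H295R adrenocortical cells grown serum-free with ITS. Final concentrations spanned up to 46 uM. Data normalized to DMSO and doxorubicin, fitted for IC50 and maximal response.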

On to `NCCCCCNC1(c2ccccc2)CCCCC1`, for which the Potency entry in test [1] was “inactive”.

As to `Cc1ccccc1CN1CCC(N2CCC(n3c(=O)[nH]c4ccccc43)CC2)CC1`, the Potency result in test [1] is “inactive”.

Consider `CN(C)CCc1c[nH]c2ccc(CN3CCN(C)S3(=O)=O)cc12`, for which the Potency result in test [1] is “inactive”.

For `CN=C(NS(=O)(=O)c1ccc(Cl)cc1)N1C[C@H](c2ccccc2)C(c2ccc(Cl)cc2)=N1`, the Potency entry in test [1] was “inactive”. Further, the Potency in test [2] and in test [3] was 20.6 µM (active) throughout.

As to `CC(Cc1ccccc1)NC=O` (configuration not stated), the Potency result in [1] was “inactive”.

Turning to `O=C(N1CCOCC1)N1CCN(c2ccc(Cl)cc2)CC1`, the Potency result in test [1] is “inactive”.

For the compound `COc1cc(N2CCN(C)CC2)ccc1N`, the Potency entry in test [1] was “inactive”.

Regarding `O=[As]O[As]=O` (configuration not stated), the Potency result in test [1] was “inactive”.

Consider `CCCCn1cc(C(=O)c2cccc3ccccc23)c2ccccc21`, for which, in test [1], the Potency entry was “inactive”.

For the compound `CCCCCCCCOC(=O)c1ccccc1C(=O)OCCCCCCCC`, the Potency result in test [1] is “inactive”.

For the compound `Cc1cn(C[C@H](N)C(=O)O)c(=O)n(Cc2cc(-c3ccccc3)sc2C(=O)O)c1=O`, the Potency entry in test [1], in test [2] and in [3] was “inactive” in each case.

Regarding `O=C(CC1NCCC[C@H]1O)Cn1cnc2cc(Br)c(Cl)cc2c1=O` (some centres not stated), in [1], the Potency entry was “inactive”.

For `CC(C)N(CCNC(=O)CN1CCCC1=O)C(C)C`, the Potency result in test [1], in test [2], in test [3], in [4], in test [5] and in [6] was “inactive” in each case. Further, the Potency entry in test [7] and in test [8] was “inactive” in each case.

In the case of `CCOc1cc(C=O)ccc1O`, the Potency entry in test [1] was “inactive”.

As for `Nc1ccc([N+](=O)[O-])cc1`, the Potency entry in test [1] was “inactive”.

With `N#Cc1ccc([C@H]2CCCC[C@H]2O)cc1C(F)(F)F`, the Potency result in [1] is “inactive”.

For the compound `CCCCc1ccc(C(=O)O)nc1`, the Potency entry in [1] was “inactive”.

In the case of `NC1(c2ccccc2)CCCCC1`, in [1], the Potency entry is “inactive”.

As for `CNC(C)[C@@H](O)c1ccc(O)cc1` (some centres not stated), the Potency entry in [1] is “inactive”.

With `CCC(C(N)=O)N1CCCC1=O` (configuration not stated), the Potency entry in [1], in test [2] and in test [3] was “inactive” throughout.

As to `C#CC(C)(O)CC` (configuration not stated), in [1], the Potency result is “inactive”.

In the case of `CN(Cc1cccc(-c2ccncc2)c1)C(=O)Oc1ccc(-c2ccc(C(N)=O)cc2)cc1`, in test [1], the Potency entry was “inactive”.

As to `c1cncc(OC[C@@H]2CCN2)c1`, the Potency entry in test [1], in [2] and in test [3] was “inactive” each time.

`CCCCNCC(O)c1ccc(O)cc1` (configuration not stated): the Potency result in test [1] was “inactive”.

`CN1C2CCC1CC(OC(=O)N1Cc3ccccc3NC1=O)C2` (configuration not stated): the Potency result in [1], in test [2] and in test [3] was “inactive” each time.

As for `CCCCCn1cc(C(=O)c2cccc3ccccc23)c2ccccc21`, in test [1], the Potency entry was “inactive”.

Consider `CCOC(=O)c1ccccc1C(=O)OCC`, for which the Potency result in test [1] is “inactive”.

With `CCN(CC)N(O)N=O`, the Potency entry in [1] is “inactive”.

For the compound `CC(=O)OC1C[C@H](O[C@@H]2C(O)C[C@H](O[C@@H]3C(O)C[C@@H](OC4CC[C@]5(C)C(CCC6C5CC(O)[C@@]5(C)C(C7=CC(=O)OC7)CC[C@@]65O)C4)OC3C)OC2C)O[C@H](C)[C@H]1O[C@H]1OC(CO)C(O)C(O)C1O` (some centres not stated), the Potency entry in [1] was “inactive”.

Take `NCC(O)c1cccc(O)c1` (configuration not stated): the Potency result in test [1] is “inactive”.

`CC(N)Cc1c[nH]c2ccccc12` (configuration not stated): the Potency entry in [1], in [2] and in test [3] was “inactive” in each case.

As for `CC(=O)NCCCOc1ccc(C(=O)N2CCC(N3C(=O)CCc4ccccc43)CC2)cc1`, in test [1], the Potency result is “inactive”.

Take `O=C(Oc1ccc([N+](=O)[O-])cc1)N1CCN(Cc2cccc(Oc3ccccc3)c2)CC1`: the Potency result in [1], in [4], in test [9], in test [10], in [6] and in test [7] was “inactive” in each case. The figures for the Potency in [2] and in test [3] were 16.4 µM (active) and 13.2 µM (active), respectively.

`COc1ccc(OC)c(C(O)C(C)N)c1` (configuration not stated): the Potency result in test [1] is “inactive”.

On to `CNC(=O)NC(O)C(Cl)(Cl)Cl` (configuration not stated), for which the Potency result in test [1] and in test [2] was “inactive” each time.

With `CN1C(=O)C(Cc2ccc3ccccc3c2)N=C(c2ccc(O)cc2)c2cc(Cl)ccc21` (configuration not stated), the Potency result in test [1] is “inactive”. Moreover, the Potency in test [2] is 20.6 µM (active).

Take `COC(=O)c1ccccc1C(=O)OC`: the Potency entry in test [1] is “inactive”.

With `CCN1CCN(C(c2ccc(Cl)cc2)c2ccc(Cl)cc2)CC1`, the Potency result in [1] was “inactive”.

As for `CC(C)(N)Cc1ccccc1`, in [1], the Potency result is “inactive”.

In the case of `COC(=O)[C@@H](N)CCCN/C(N)=N/[N+](=O)[O-]`, the Potency result in test [1], in test [2], in [3] and in test [12] was “inactive” throughout. Besides, the activity (max response) in [11] is 3%.
